The values below come from PubChem BioAssay (NCATS).

Assay [1] concerns Zika virus NS2B-NS3 protease (linked construct). Description: Primary screen NINDS Rhodamine qHTS for Zika virus inhibitors (AID 1347160). Also: % is scaled to controls: 0 for no effect and ±100 for the full control effect; nearly all actives have a fitted effect of over 55% in size. In outline: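 Each compound, titrated, sat 15 min with 25 nM linked protease before 1.5 microM Rhodamine110 substrate went in. Fluorescence gain over the next 15 min, in pH 8.0 Tris with Tween 20, gave Hill-fitted curves.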
On the technique in general: Quantitative high-throughput screening tests each substance at several concentrations.

For assay [2], the target named is Calcium and integrin-binding protein 1 (Homo sapiens) (UniProt Q99828). The assay is described as follows: Primary qHTS for Identification of Calcium Integrin Binding Protein 1 (CIB1) Competitor (AID 1508620).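 Also: GST tagged CIB1 binding a fluorescein labelled alphaIIb integrin peptide tracer; top concentration of the series differs between compounds; % is scaled to controls: 0 for no effect and ±100 for the full control effect.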 Put shortly: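 Fluorescence polarization competition: CIB1-GST (1 uM final) preincubated with compound 15 min at room temperature, then FITC-labeled alphaIIb peptide (100 nM final) added for another 15 min. Polarization read at Ex 480/Em 540.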
Sequence of Calcium and integrin-binding protein 1 (Homo sapiens) (Q99828 whole entry, looked up): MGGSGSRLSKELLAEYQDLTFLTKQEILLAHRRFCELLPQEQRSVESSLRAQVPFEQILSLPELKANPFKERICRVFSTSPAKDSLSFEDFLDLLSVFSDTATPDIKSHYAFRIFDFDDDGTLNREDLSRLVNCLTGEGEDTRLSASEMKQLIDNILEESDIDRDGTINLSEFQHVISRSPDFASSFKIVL

Assay [3] deals with Glutathione peroxidase 1 (Homo sapiens) (UniProt P07203). The assay is described as follows: Primary qHTS Assay for Inhibitors of Recombinant Selenoprotein Glutathione Peroxidase 1 (GPX1) (AID 1845191). Also: nearly all actives have a fitted effect of over 65% in size. Put shortly: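 GPX1 10 nM, GR 100 nM, GSH 1 mM, NADPH 0.5 mM, CHP 0.5 mM (final). 30-min cpd preincubation, RT. Ex340/Em450 read t=0, t=15 min.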
Sequence of Glutathione peroxidase 1 (Homo sapiens) (P07203 whole entry, looked up): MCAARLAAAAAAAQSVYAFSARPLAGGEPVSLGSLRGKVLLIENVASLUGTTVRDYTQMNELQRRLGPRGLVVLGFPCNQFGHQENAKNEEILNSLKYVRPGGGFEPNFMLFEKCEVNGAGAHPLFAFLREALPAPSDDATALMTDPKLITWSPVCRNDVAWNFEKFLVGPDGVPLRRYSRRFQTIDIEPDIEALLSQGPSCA
For assay [4], the target named is Luciferin 4-monooxygenase (Photinus pyralis) (UniProt P08659). Description: Primary firefly luciferase (FLuc) qHTS assay for identification of artifact compounds. (AID 1845220). Also: nearly all actives have a fitted effect of over 60% in size. As to conditions: outcome: dose series up to 54.1 µM unless noted. Put shortly: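 In this counter-screen for luciferase artifacts, test compounds met substrate (10 uM each luciferin and ATP) before 10 nM enzyme started the reaction. Light output was measured 5 min later.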

Assay [5] in a line: Primary fluorescence-based thiol-reactive (MSTI) qHTS assay for identification of artifact compounds. (AID 1845221).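 Also: thiol-reactive compounds lower the probe fluorescence signal; nearly all actives have a fitted effect of over 65% in size.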 In outline:
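Curve-fitted percent inhibition (4-parameter Hill) derived from fluorescence, Ex 525/Em 598 nm, scaled with Acetyl-MSTI and MSTI; 1 h incubation at room temperature.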

Assay [6] concerns Nanoluciferase (engineered Oplophorus gracilirostris luciferase). Description: Primary Nanoluciferase (NLuc) qHTS assay for identification of artifact compounds. (AID 1845222).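 Also: NLuc secreted into diluted conditioned medium of S16 cells.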 Put shortly: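 Using secreted nanoluciferase in S16 culture medium (0.22 um filtered, 1:55 dilution), compounds were preincubated 15 min at RT. Signal was generated with Nano-Glo reagent (1:100) over 5 min.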

Assay [7] in a line: Primary redox qHTS assay for identification of artifact compounds. (AID 1845223).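 Also: 0% = DMSO and 100% = reference compound.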 Put shortly:
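Redox-cycling detection via DTT (250 uM final) oxidation coupled to Amplex Red (25 uM)/HRP (250 mU/mL) in HBSS. 15 min preincubation plus 30 min after DTT, room temperature. Ex/Em 525/598 nm; 4-parameter Hill fit against DMSO and 10 uM DA3003.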

The subject of assay [8] is HaCat. Description: Cytotoxic Profiling of Annotated Libraries Using Quantitative High-Throughput Screening (AID 1296008). Also: nearly all actives have a fitted effect of over 60% in size. Also: potency is read from the fitted curve at half-maximal effect. As to max response: % is scaled to controls: 0 for no effect and ±100 for the full control effect. As to conditions: Five cell lines viability, CellTiter-Glo ATP luminescence, 48-72 h; max response: stronger effect = lower value. Put shortly:
(§1)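 Compounds were pin-transferred onto cells and incubated 48 or 72 hr at 37 degree Celsius, 95% humidity. CellTiter-Glo was added, plates sat 10 min at room temperature, then ATP-coupled luminescence was imaged as the viability read-out.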

Assay [9] has as its system NIH3T3. The assay is described as above. As to conditions: Five cell lines viability, CellTiter-Glo ATP luminescence, 48-72 h; max response: stronger effect = lower value. Put shortly: as §1
A general note: Cellular ATP, detected with luciferase, serves as a proxy for viable cell number.

In assay [10] the test system is CASKI. The assay is described as follows: Primary qHTS to identify gynecologic anti-cancer compounds using libraries of approved drugs and bioactive compounds (AID 1345084). Also: nearly all actives have a fitted effect of over 55% in size. Also: potency is read from the fitted curve at half-maximal effect. As to conditions: Gynecologic cancer cell panel viability, ATPlite luminescence, 48 h; series mostly up to 57.5 µM. In outline:
(§2)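 Cytotoxicity screen measuring ATP content by luciferase luminescence. Each compound is applied at five concentrations for 48 h at 37 C with 5% CO2.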

Assay [11] relates to JEG-3. Described as above. As to conditions: Gynecologic cancer cell panel viability, ATPlite luminescence, 48 h; series mostly up to 57.5 µM. Put shortly:
as §2

The target in assay [12] is Phospholipid hydroperoxide glutathione peroxidase GPX4 (Homo sapiens) (UniProt P36969). The assay is described as follows: Primary qHTS Assay for Inhibitors of Recombinant Selenoprotein Glutathione Peroxidase 4 (GPX4) (AID 1845192). Also: % is scaled to controls: 0 for no effect and ±100 for the full control effect; nearly all actives have a fitted effect of over 65% in size. In outline:
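qHTS, GR-coupled: GPX4 200 nM + cpd 30 min RT → GSH 1 mM, NADPH 0.5 mM, GR 100 nM → CHP 0.5 mM start; fluor 340/450 at t0 and t15 min; no-enzyme wells as control.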

Assay [13] relates to C33A. The assay is described as follows: Primary qHTS to identify gynecologic anti-cancer compounds using libraries of approved drugs and bioactive compounds (AID 1345084). Also: nearly all actives have a fitted effect of over 55% in size. Also: potency is read from the fitted curve at half-maximal effect. As to conditions: Gynecologic cancer cell panel viability, ATPlite luminescence, 48 h; series mostly up to 57.5 µM. In outline: as §2
Assay [14] has as its system Hek293T. Described as above. As to conditions: Gynecologic cancer cell panel viability, ATPlite luminescence, 48 h, control line for the selectivity index; series mostly up to 57.5 µM. Put shortly:
as §2

Assay [15] deals with OV90. The assay is described as above. As to conditions: Gynecologic cancer cell panel viability, ATPlite luminescence, 48 h; series mostly up to 57.5 µM. Put shortly: as §2
Assay [16] relates to PA-1. Described as above. As to conditions: Gynecologic cancer cell panel viability, ATPlite luminescence, 48 h; series mostly up to 57.5 µM. In outline:
as §2

In assay [17] the test system is Es-2. The description is as above. As to conditions: Gynecologic cancer cell panel viability, ATPlite luminescence, 48 h; series mostly up to 57.5 µM. Put shortly:
as §2

In assay [18] the test system is Tov-21-G. The assay is described as above. As to conditions: Gynecologic cancer cell panel viability, ATPlite luminescence, 48 h; series mostly up to 57.5 µM. Put shortly:
as §2

Assay [19] deals with Tov112D. The assay is described as above. As to conditions: Gynecologic cancer cell panel viability, ATPlite luminescence, 48 h; series mostly up to 57.5 µM. Put shortly: as §2
Assay [20] has as its system CAOV3. The assay is described as above. As to conditions: Gynecologic cancer cell panel viability, ATPlite luminescence, 48 h; series mostly up to 57.5 µM. Put shortly:
as §2

Unmarked numbers belong to inactive results. Results filed as inconclusive are left out. Active and inactive are the calls of the source. Calls follow the shape of the dose curve; as a rule, active = well fitted curve in the direction sought with a large enough effect; inconclusive = small, poorly fitted or top-dose-only effect, or another doubt; inactive = no such curve, though single readings can be large; an effect the other way counts as inactive or inconclusive.

Sequence of Phospholipid hydroperoxide glutathione peroxidase GPX4 (Homo sapiens) (P36969 whole entry, looked up): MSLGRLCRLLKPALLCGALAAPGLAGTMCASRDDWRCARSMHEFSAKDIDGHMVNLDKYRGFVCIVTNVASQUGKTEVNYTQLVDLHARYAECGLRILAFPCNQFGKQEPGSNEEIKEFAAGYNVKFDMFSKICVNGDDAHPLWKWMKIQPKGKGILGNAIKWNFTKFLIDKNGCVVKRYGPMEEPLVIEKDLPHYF

Take `C=C(CO)[C@@]12O[C@@H]1[C@@]1(C)C(=CC2=O)CC[C@@H](O)[C@@H]1C`: the Potency result in assay [1], in [2], in [3], in assay [5], in assay [6] and in [7] was “inactive” in each case. For the same compound, the Potency result in assay [10] and in [11] was “inactive” in each case. In addition, the call in assay [4] and in [8] was inactive. Further, the Potency in assay [9] was 7.31 µM (active).
As for `Cc1sc2c(c1C)C(c1ccc(Cl)cc1)=NC(CC(=O)OC(C)(C)C)c1nnc(C)n1-2` (stereo unspecified), the Potency result in assay [1], in [2], in assay [12], in [5], in assay [6] and in assay [7] was “inactive” in each case. The Potency entry in [13], in [14], in assay [11] and in [15] was “inactive” in each case. In addition, the call in [4] was inactive. Besides, in [16], the Potency is 2 µM (active).
On to `C[C@]12CC[C@H](O[C@@H]3O[C@H](CO)[C@@H](O)[C@H](O)[C@H]3O)CC1CC[C@@H]1C2CC[C@]2(C)[C@@H](C3=CC(=O)OC3)CC[C@]12O` (stereo partly specified), for which the Potency result in [1], in assay [2], in assay [3], in assay [6], in assay [7] and in [15] was “inactive” in each case. The outcome in assay [4] is “inactive [at 25.7 µM]”. For the same compound, the call in assay [9] was inactive. The Potency was 5.62 µM (active) in assay [13]; 10 µM (active) in assay [17]; 7.94 µM (active) in [14]; 7.94 µM (active) in assay [16]; 5.01 µM (active) in [18]; 3.16 µM (active) in [19].
Regarding `C[C@@H]1Cc2c(Cl)cc(C(=O)N[C@@H](Cc3ccccc3)C(=O)O)c(O)c2C(=O)O1`, the Potency result in assay [1], in [2], in assay [5], in assay [6], in [7] and in assay [13] was “inactive” throughout. Moreover, the Potency entry in assay [20], in assay [10], in assay [11], in assay [15] and in [18] was “inactive” throughout. The compound was called inactive in assay [4] and in assay [8]. Also, the max response in [9] was -8.41%.
Consider `CCCCn1cc(C(=O)c2cccc3ccccc23)c2ccccc21`, for which the Potency entry in [1], in [2], in assay [3], in [12], in assay [5] and in assay [6] was “inactive” in each case. Besides, the Potency result in assay [7], in assay [13], in [20], in [10], in assay [17] and in [11] was “inactive” each time. The Potency entry in assay [15], in assay [16], in assay [18] and in assay [19] was “inactive” each time. Moreover, the call in assay [4] and in [8] was inactive. The max response in assay [9] is 3.07%.
Turning to `OC(CNc1ccccc1)Cn1c2ccc(Br)cc2c2cc(Br)ccc21` (stereo unspecified), the Potency result in assay [2], in assay [3], in [12], in [6], in assay [7] and in assay [13] was “inactive” each time. In addition, the Potency entry in assay [20], in [17], in [14], in [11], in assay [15] and in [16] was “inactive” each time. Also, the Potency entry in [18] and in assay [19] was “inactive” throughout. For the same compound, the compound was classed as inactive in assay [4]. The max response in assay [8] was -16%.
As to `CCOC(=O)C1(CCc2ccccc2)CCN(Cc2ccc(NC(C)=O)cc2)CC1`, the Potency entry in assay [1], in assay [2], in [3], in assay [12], in [5] and in assay [6] was “inactive” in each case. The Potency result in [7], in assay [13], in assay [20], in [10], in assay [17] and in assay [14] was “inactive” in each case. Moreover, the Potency result in [11], in [15], in assay [16], in assay [18] and in [19] was “inactive” each time. The compound was classed as inactive in assay [4]. Besides, the values for the max response in assay [8] and in [9] were 1.98% and -0.351%, respectively.
Take `CCCCCn1cc(C(=O)C2C(C)(C)C2(C)C)c2ccccc21`: the Potency result in assay [1], in [2], in assay [3], in [12], in assay [6] and in [7] was “inactive” in each case. Besides, the Potency entry in assay [13], in [20], in [10], in assay [17], in assay [14] and in assay [11] was “inactive” each time. In addition, the Potency result in [15], in assay [16], in assay [18] and in [19] was “inactive” throughout. Moreover, the result in assay [4] and in assay [8] was inactive. Moreover, in assay [9], the max response was -0.489%.
For the compound `C=C1[C@@H](O)[C@]2(O)OC[C@]34C2[C@]2(C)C(C[C@H]3OC(=O)[C@H](O)[C@@]14O)C(C)=CC(=O)[C@H]2O` (stereo partly specified), the Potency entry in assay [1], in assay [2], in assay [3], in assay [12], in assay [5] and in assay [6] was “inactive” throughout. Moreover, the Potency result in assay [7], in assay [10], in assay [17], in assay [11], in [15] and in assay [18] was “inactive” throughout. Moreover, the outcome in assay [4] is “inactive [at 25.7 µM]”. Also, the max response in [8] is 3.98%; in [9], -5.4%.
As for `C/C1=C/[C@@H](C)C/C=C/[C@H]2[C@@H]3O[C@]3(C)[C@@H](C)[C@H]3[C@H](Cc4c[nH]c5ccccc45)NC(=O)[C@]32C(=O)/C=C\C(=O)[C@@H]1O`, the Potency result in assay [1], in assay [2], in assay [3], in [12], in [6] and in assay [7] was “inactive” each time. In addition, the Potency result in assay [13], in assay [20], in assay [10], in assay [17], in [14] and in assay [11] was “inactive” throughout. Besides, the Potency result in [15], in [16], in assay [18] and in assay [19] was “inactive” each time. In addition, the outcome in [4] was inactive. For the same compound, in assay [9], the Potency was 1.59 µM (active).
`CCCCCn1cc(C(=O)Cc2ccccc2OC)c2ccccc21`: the Potency entry in [1], in assay [2], in [12], in assay [5], in assay [6] and in assay [7] was “inactive” each time. For the same compound, the Potency entry in [13], in assay [10], in assay [17], in assay [14], in [11] and in assay [15] was “inactive” in each case. Also, the Potency result in assay [16], in assay [18] and in [19] was “inactive” throughout. For the same compound, the outcome in assay [4] was inactive. The results for the max response in assay [8] and in assay [9] were -10.3% and -7.87%, respectively.
